An excerpt weighted towards active compounds, which were near 2.4% of everything screened.
Pol beta inh – inhibitors of human DNA polymerase beta; P06746; Pol beta primer extension/strand displacement, fluorescence kinetic; Potency, µM (top dose mostly 114 µM), usual class: inhibitors; 1.3% of 340,000 active
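Pol beta (10 nM) and compounds were preincubated 15 min at room temperature, then 50 nM substrate (final) started primer extension/strand displacement. Reads were taken at 0 and 10 min; concentration-response data were fitted to a four-parameter Hill equation.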
WRN helicase inh – WRN helicase (human) inhibition; Q14191; WRN helicase unwinding, fluorescent forked duplex, kinetic; Potency, µM (highest dose often 114 µM), most hits filed as inhibitors; 0.46% of 360,000 active; AID 651768; note: nearly all actives have a fitted effect of over 55% in size
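Primary qHTS, 1536-well format. 20 nM WRN + compound, 15 min RT; start with 100 nM forked fluorophore/quencher duplex, 2 mM ATP (final); kinetic read ex 525/em 598 nm.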
POLK inh – DNA polymerase kappa (human) inhibition | Q9UBT6 | purified Pol kappa, fluorescent DNA synthesis assay, 10 min | Potency, µM (top dose mostly 107 µM), hits mostly inhibitors | 0.53% of 400,000 active
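Kinetic fluorescence screen: compound preincubated 15 min RT with 10 nM enzyme; 50 nM substrate (final) initiates; reads at 0/10 min.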
Pol eta inh – inhibitors of human DNA polymerase eta; Q9Y253; recombinant Pol eta, fluorescent DNA replication assay; Potency, µM (top dose mostly 114 µM), actives largely listed as inhibitors; 1.2% of 390,000 active; AID 588591
Target sequence (Q9Y253 whole entry, looked up): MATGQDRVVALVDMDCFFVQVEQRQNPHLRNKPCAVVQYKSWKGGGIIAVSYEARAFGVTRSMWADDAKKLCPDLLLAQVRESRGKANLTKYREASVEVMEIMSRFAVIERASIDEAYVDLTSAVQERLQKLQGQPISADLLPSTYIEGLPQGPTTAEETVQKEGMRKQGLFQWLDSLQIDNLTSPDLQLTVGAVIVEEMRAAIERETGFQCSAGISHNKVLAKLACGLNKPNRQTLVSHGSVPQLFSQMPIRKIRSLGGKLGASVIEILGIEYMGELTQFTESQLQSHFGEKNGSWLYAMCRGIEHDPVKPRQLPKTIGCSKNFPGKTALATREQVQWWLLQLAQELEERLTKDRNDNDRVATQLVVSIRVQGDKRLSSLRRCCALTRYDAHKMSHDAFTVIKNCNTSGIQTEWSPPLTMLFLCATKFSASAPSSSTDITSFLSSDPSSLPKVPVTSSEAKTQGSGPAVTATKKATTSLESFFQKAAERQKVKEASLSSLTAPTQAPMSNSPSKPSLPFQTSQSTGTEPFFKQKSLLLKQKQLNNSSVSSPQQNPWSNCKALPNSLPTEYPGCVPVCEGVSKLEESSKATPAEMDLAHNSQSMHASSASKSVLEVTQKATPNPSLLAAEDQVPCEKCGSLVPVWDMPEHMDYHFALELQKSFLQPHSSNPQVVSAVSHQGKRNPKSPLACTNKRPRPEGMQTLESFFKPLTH
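Pol eta at 10 nM preincubated with compounds 15 min at room temperature; reaction started with fluorescent substrate (50 nM final) and read kinetically at 0 and 10 min.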
POLI inh – blocks human DNA polymerase iota activity. Q9UNA4. 1% of 390,000 active. Pol iota fluorescent replication assay, 10 min. Potency, µM (titrated, usually from 115 µM), usual class: inhibitors
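Fluorescent replication assay read twice, at 0 min and 10 min after adding 50 nM (final) substrate. Enzyme (10 nM) and compounds were first incubated 15 min at room temperature; enzyme-free buffer wells were negative controls.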
FEN1 inh – inhibitors of human flap endonuclease 1 | P39748 | 0.35% of 390,000 active | Potency, µM (series often up to 114 µM), usual class: inhibitors | Recombinant FEN1 flap cleavage, fluorescence, 15 min; note: nearly all actives have a fitted effect of over 65% in size
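Steps: FEN1 (10 nM) dispensed; compound added by pin tool; 15 min at room temperature; substrate added to 50 nM final; reads at 0 min and 15 min; data normalized and fitted (four-parameter Hill).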
A number is an active result; - = inactive; ? = inconclusive; . = no result given; ! = not active in a repeat; [ ] = dose if it differs, or a comment. Calls come from the whole dose curve; as a rule, active = well fitted curve in the direction sought with a large enough effect; inconclusive = small, poorly fitted or top-dose-only effect, or another doubt; inactive = no such curve, though single readings can be large; an effect the other way counts as inactive or inconclusive.

SMILES | Pol beta inh | WRN helicase inh | POLK inh | Pol eta inh | POLI inh | FEN1 inh
COc1cc(CCc2ccccc2)c(C(=O)O)c(O)c1CC=C(C)C | . | - | - | - | - | ?
COc1ccc(N2CCN(C(=O)c3cc(S(=O)(=O)N4CCCCCC4)cn3C)CC2)cc1 | - | . | - | - | - | -
O=C(CSc1oc(-c2ccco2)nc1S(=O)(=O)c1ccc(Br)cc1)c1ccc(Cl)cc1 | - | . | ? | - | 89µM | -
Cc1ccccc1NC(=O)COC(=O)c1ccc(S(C)(=O)=O)c([N+](=O)[O-])c1 | ? | -[11.6 µM] | - | 89.1µM | ? | -
Cc1ccc(CN2[C@H]3CCCC[C@@H]3OCCS2(=O)=O)cc1 | . | . | - | . | - | -
C1=Cc2ccccc2/C1=C\c1cc[cH-]c1.[Fe+2].c1cc[cH-]c1 | . | . | 1.12µM | . | 1.78µM | 12.6µM
CCCCN(CCCC)c1ccc(C(=O)c2ccccc2C(=O)O)c(O)c1 | 89µM | - | - | - | - | -
O=C(CSc1nnnn1C1CC1)N1CCN(c2ccc(O)cc2)CC1 | . | -[11.6 µM] | ? | ? | 45µM | -
COc1cc(/C=C/C(=O)O)ccc1S(=O)(=O)N1CCCc2ccccc21 | - | - | - | - | - | -
O=C(Cc1cc(=O)[nH][nH]1)N/N=C/C=C/c1ccccc1 | - | ? | - | 14µM | ? | ?
O=C(c1cnccn1)N1CCC2(CC1)CN(c1ncccn1)C2 | . | . | - | . | . | .
C[C@@H]1C(=O)O[C@@H]1[C@@H](C)CO[Si](c1ccccc1)(c1ccccc1)C(C)(C)C | . | . | - | . | - | -
O=C1CC(c2ccccc2)=NN1c1nc(-c2ccccc2)cs1 | 32µM | -[11.6 µM] | 40µM | - | 20µM | ?
Cc1cc(C)cc(NC(=O)CSc2ncc(S(=O)(=O)c3ccccc3)c(=O)[nH]2)c1 | - | . | . | . | . | .
COc1ccc(Cl)cc1NC(=O)CN(C)S(=O)(=O)c1ccc2c(c1)CCCN2C(C)=O | - | . | - | - | - | -
[O-][N+]12CCCc3cccc(c31)CCC2 | . | . | - | . | ? | ?
CN(CC(=O)O)c1ccc(/C=C2\C=Cc3ccccc32)cc1 | . | . | 56.2µM! | . | - | -
COc1cccc(/C=C2/CN(C)CC3=C2OC(N)=C(C#N)C3c2cccc(OC)c2)c1 (stereo unspecified) | - | 79µM | - | - | - | ?
CN=c1scc(-c2ccccc2F)n1/N=C/c1ccc[nH]1 | - | - | - | - | - | -
Cc1cccc(NC(=O)CSc2cn(CC(=O)N3CCOCC3)c3ccccc23)c1 | - | . | - | - | - | -
CCC(=O)O[C@H]1C(O[C@@H]2C(C)[C@H](O[C@H]3C[C@@](C)(OC)C(O)C(C)O3)C(C)C(=O)OC(CC)[C@@](C)(O)C(O)[C@H](C)C(=O)C(C)C[C@]2(C)O)OC(C)CC1N(C)C (stereo partly specified) | . | . | 32µM | . | . | .
O=C(c1cc(-c2ccco2)nn1-c1cccc(Cl)c1)N1CCCCC1 | ? | 56.2µM | ? | 17.8µM | ? | -
CCN(CC)CCCN(c1ccccc1)C1Cc2ccccc2C1 | . | . | - | . | . | -
O=C(CC1SC(=O)N(c2ccccc2)C1=O)Nc1ccccc1 (stereo unspecified) | - | 40µM | - | - | ? | -
C[N+](C)(C)c1ccc(/C=C2\C=Cc3ccccc32)cc1 | . | . | - | . | - | 35.5µM
SMILES | Pol beta inh | WRN helicase inh | POLK inh | Pol eta inh | POLI inh | FEN1 inh
O=C(Nc1ccc(Br)cc1F)c1cnn2c1NC(=C1CC1)C=C2C(F)F | . | . | 32µM | . | ? | -
Cc1ccc(Cl)cc1NC(=O)NCc1cccn1Cc1ccc(F)cc1 | - | . | - | - | - | -
CCOC(=O)c1cnc(SCC(=O)Nc2cc(OC)ccc2OC)nc1N | 22.4µM | - | - | ? | - | -
Cc1ccc(C)c(N2CCN(S(=O)(=O)c3cc(C(=O)Nc4ccccc4C(F)(F)F)ccc3F)CC2)c1 | - | . | - | - | - | -
CCCc1nnc(NC(=O)Cc2coc3c(C)c(C)ccc23)s1 | - | . | - | - | - | -
COc1ccc(C(C)(C)C)cc1NC(=O)COC(=O)c1ccc([N+](=O)[O-])o1 | - | - | - | - | ? | 25.1µM
CCCCNC(=O)C1CCN(c2nc3ccccc3nc2C(F)(F)F)CC1 | - | . | - | - | - | -
CC(=O)Nc1c(C)nn(-c2ccccc2)c1N1CCC(C(=O)Nc2ccc(Cl)cc2C)CC1 | - | . | - | - | - | -
CC(=O)Nc1ccc(NC(=O)C(C)OC(=O)/C(C#N)=C/c2ccc(N(C)C)cc2)cc1 (stereo unspecified) | . | ? | - | ? | ? | ?
Cc1oc2c(O)c(O)ccc2c(=O)c1-c1cnn(-c2ccccc2)c1 | - | - | 40µM | ? | ? | -
O=C(O)c1cccc(-c2ccc(/C=N/n3cnnc3)o2)c1 | ? | - | - | ? | - | -
CCn1c(O)c(/C=C2\C=NN=C2c2ccc(C)cc2)sc1=S | - | -[11.6 µM] | - | - | 89µM | -
Cc1ccc(NC(=O)c2cc3ccccc3oc2=N)cc1 | - | - | - | - | ? | -
O=C(Nc1ccncc1)Nc1cccc(Cl)c1 | - | - | - | - | - | -
CC(=O)N1CCc2c(sc(NC(=O)CSc3ccccc3)c2-c2nc3ccccc3s2)C1 | - | . | - | ? | ? | -
O=C(CCl)c1ccc2[nH]c(=O)oc2c1 | - | -[11.6 µM] | - | 44.7µM | ? | -
CCN(CC)c1nn2c(=O)c(C(=O)NCc3ccc(N(C)C)cc3)cnc2s1 | - | . | - | - | - | -
O=C(O)[C@H](CC(=O)N1C[C@H]2CCCC[C@H]2C1)Cc1ccccc1 | . | . | -[19.4 µM] | . | . | .
COc1ccc2c(c1)c1c(c(=O)n(-c3ccc(F)c(Cl)c3)c(=O)n1Cc1cccc(C)c1)n2C | - | . | - | - | - | -
Nc1c(C(=O)N/N=C/c2ccc(Cl)cc2)cnn1-c1ccccc1 | - | - | - | - | - | -
COc1ccc2c3c(cccc13)C(=O)N(O)C2=O | 35.5µM | - | - | - | - | 0.355µM
O=C1CSC(=S)N1/N=C/c1c(F)cccc1F | - | - | - | - | ? | -
c1ccc(CCNc2ccnc3cc4ccccc4cc23)cc1 | 22.4µM | - | - | - | - | 50.1µM
c1cncc(CNc2ncnc3ccc(-c4ccoc4)cc23)c1 | . | . | ? | - | - | -
O=c1cc(-c2ccc(O)cc2)oc2c(-c3c(O)cc(O)c4c(=O)cc(-c5ccc(O)cc5)oc34)c(O)cc(O)c12 | . | - | ? | 25.1µM | ? | ?
O=C(NC(Cc1ccccc1)C(=O)O)/C(=C\c1ccco1)NC(=O)c1ccccc1 (stereo unspecified) | 40µM | - | - | 14µM | ? | -
COc1cc(/C=C2\SC(=O)N(CC(=O)Nc3ccccc3F)C2=O)cc(Cl)c1O | ? | - | ? | 50µM | ? | -
O=C(CSc1ccc2nnc(CCNS(=O)(=O)c3ccccc3)n2n1)Nc1ccccc1C(F)(F)F | - | . | - | - | - | -
CCN(CC)c1cc(C)c(/C=C/c2ccnc3ccccc23)cc1C | . | . | - | . | - | ?
COc1ccc(C(=O)O/N=C(\N)c2ccc(Br)cc2)cc1 | - | - | - | - | - | -

High-throughput results as filed in PubChem BioAssay.
